PubChem BioAssay (NCATS)
Inconclusive results are not listed. Unless noted, the call rests on the fitted dose curve; in most records, active means well fitted curve in either direction with a large enough effect (not every such curve was filed as active); inconclusive means small, poorly fitted or top-dose-only effect, or another doubt; inactive means flat fitted curve, though single readings scatter.

What was measured:
[1] = AP1 Signaling Pathway (AID 357); conditions: ME-180 AP-1-bla reporter, EGF-induced, beta-lactamase ratio, 5 h; at 17.2 µM (top of the series) unless noted; further: on the % scale 0 is the no-effect control and ±100 the full control effect
Method in brief: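 AP-1-bla ME-180 cells with beta-lactamase reporter under AP-1 response element, stimulated with EC50 EGF; compounds titrated, 5 hours at 37 degrees Celsius. CCF4 read at 460/530 nm ratio; positive and negative modulators judged by AC50.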

[2] = NFAT Signaling Pathway (AID 444); conditions: Jurkat NFAT-bla M1, carbachol, beta-lactamase ratio, 5 h; at 17.2 µM (top of the series) unless noted;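 further: carbachol stimulus at about its EC50 of 1 µM final; on the % scale 0 is the no-effect control and ±100 the full control effect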
Method in brief: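 Jurkat cells with NFAT-driven β-lactamase reporter and co-expressed M1 receptor, stimulated with carbachol (final 1 uM, ~EC50), compound titration, 5 h at 37 °C. CCF4 loaded 1 h at RT; 460/530 nm ratio gave %activity and AC50.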

[3] = Stat Signaling Pathway (AID 446); conditions: ME-180 (cervical carcinoma) SIE beta-lactamase reporter, IL-6 stimulated, 5 h; at 17.2 µM (top of the series) unless noted;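 further: ME-180 cervical cancer cells given 40 pM IL-6 alongside compound; SIE-controlled beta-lactamase reporter measured as 460/530 nm FRET emission ratio; on the % scale 0 is the no-effect control and ±100 the full control effect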
Method in brief: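 Overnight-plated ME-180 cells bearing a STAT Inducible Element beta-lactamase reporter; 5 h co-exposure to compound and 40 pM IL-6; values normalized to 300 pM IL-6 and 125 nM JAK inhibitor controls.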

[4] = molecular target: Glucocorticoid receptor (Homo sapiens) (UniProt P04150); assay: GR-GFP Redistribution (AID 450;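 active means compounds whose dose series gives a full or clear partial fitted curve of increased nuclear translocation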; further: potency means the concentration at half of the fitted maximal effect)
Glucocorticoid receptor (Homo sapiens), sequence (P04150 whole entry, looked up): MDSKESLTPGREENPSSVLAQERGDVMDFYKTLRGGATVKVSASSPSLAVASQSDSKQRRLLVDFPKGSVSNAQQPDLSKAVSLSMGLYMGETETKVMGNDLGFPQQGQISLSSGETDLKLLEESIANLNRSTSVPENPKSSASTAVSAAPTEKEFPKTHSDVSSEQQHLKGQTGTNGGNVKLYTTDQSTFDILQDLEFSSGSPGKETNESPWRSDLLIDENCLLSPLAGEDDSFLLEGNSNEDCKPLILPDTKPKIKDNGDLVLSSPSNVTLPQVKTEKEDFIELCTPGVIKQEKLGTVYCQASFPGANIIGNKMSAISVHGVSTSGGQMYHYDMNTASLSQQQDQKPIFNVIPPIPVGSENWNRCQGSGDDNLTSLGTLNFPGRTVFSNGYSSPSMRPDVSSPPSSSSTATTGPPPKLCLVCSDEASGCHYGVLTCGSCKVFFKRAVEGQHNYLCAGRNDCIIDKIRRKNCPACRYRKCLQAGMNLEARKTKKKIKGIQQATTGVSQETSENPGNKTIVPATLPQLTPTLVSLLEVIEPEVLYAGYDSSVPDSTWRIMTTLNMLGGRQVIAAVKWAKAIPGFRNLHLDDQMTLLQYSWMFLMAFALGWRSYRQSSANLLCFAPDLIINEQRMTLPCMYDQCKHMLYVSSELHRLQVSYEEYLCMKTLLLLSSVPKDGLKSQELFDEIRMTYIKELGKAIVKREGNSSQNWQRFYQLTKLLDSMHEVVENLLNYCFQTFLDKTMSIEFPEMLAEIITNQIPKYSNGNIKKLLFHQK

O=C(C/C(=N/O)c1ccccc1O)C(F)F
inactive: activity change, negative = inhibition [1] 15.8% | activity change, negative = inhibition [2] 0.0588% | activity, negative = inhibition [3] 3.52% | Potency [4] > 20.6 µM

Cn1ncc(N=Cc2c(O)ccc3ccccc23)c1C(=O)N1CCOCC1
inactive: activity change, negative = inhibition [1] 1.1% | activity change, negative = inhibition [2] -28.4% | activity, negative = inhibition [3] -16.5% | Potency [4] > 20.6 µM

COc1cc(C(=O)NCC(=O)n2nc(C)cc2C)cc(OC)c1OC
inactive: activity change, negative = inhibition [1] 0.479% | activity change, negative = inhibition [2] -4.87% | activity, negative = inhibition [3] 0.715% | Potency [4] > 20.6 µM

COC(=O)CC1=C(C(=O)OC)C(c2cccc(OCC(N)=O)c2)C(C#N)=C(N)O1 (stereo not given)
inactive: activity change, negative = inhibition [1] 26.1% | activity change, negative = inhibition [2] -17.4% | activity, negative = inhibition [3] 6.6% | Potency [4] > 20.6 µM

CCOc1ccc2nc(NC(NC(=O)CC)(C(=O)OC)C(F)(F)F)sc2c1 (stereo not given)
inactive: activity change, negative = inhibition [1] -9.26% | activity change, negative = inhibition [2] 8.42% | activity, negative = inhibition [3] -8.24% | Potency [4] > 20.6 µM

CC(NC(=O)CSc1nnc(COc2ccccc2)o1)c1ccccc1 (stereo not given)
inactive: activity change, negative = inhibition [1] -6.03% | activity change, negative = inhibition [2] -0.274% | activity, negative = inhibition [3] 2.03% | Potency [4] > 20.6 µM

Cc1nn(C)cc1/C=N/O
inactive: activity change, negative = inhibition [1] 10.9% | activity change, negative = inhibition [2] -0.64% | activity, negative = inhibition [3] 4.83% | Potency [4] > 20.6 µM

Cc1nn(CC(N)=O)c(=O)c2ccccc12
inactive: activity change, negative = inhibition [1] 11.8% | activity change, negative = inhibition [2] 0.254% | activity, negative = inhibition [3] 9.04% | Potency [4] > 20.6 µM

Brc1ccc2c(c1)CNc1c(ncnc1N1CCOCC1)O2
inactive: activity change, negative = inhibition [1] -1.29% | activity change, negative = inhibition [2] -6.94% | activity, negative = inhibition [3] -3.65% | Potency [4] > 20.6 µM

CCOC(=O)c1[nH]c2ccccc2c1N=CN(CC)CC
inactive: activity change, negative = inhibition [1] 9.2% | activity change, negative = inhibition [2] -19.2% | activity, negative = inhibition [3] -2.38% | Potency [4] > 20.6 µM

O=C(NC1CCCCC1)Nn1c(-c2ccccc2)nc2ccccc2c1=O
inactive: activity change, negative = inhibition [1] -2.78% | activity change, negative = inhibition [2] -2.06% | activity, negative = inhibition [3] 13.2% | Potency [4] > 20.6 µM

CCOC(=O)N1CCN(C2OC(=O)c3ccccc32)CC1 (stereo not given)
inactive: activity change, negative = inhibition [1] 0.827% | activity change, negative = inhibition [2] 27.2% | activity, negative = inhibition [3] 25.6% | Potency [4] > 20.6 µM

COCCOC(=O)C1=C(C)NC(SCC(=O)NC(C)(C)C)=C(C#N)C1c1ccco1 (stereo not given)
inactive: activity change, negative = inhibition [1] -20.5% | activity change, negative = inhibition [2] 12.6% | activity, negative = inhibition [3] -8.48% | Potency [4] > 20.6 µM

Cc1cccc(C)c1NC(=O)CSCC(=O)c1ccc(O)c(O)c1
inactive: activity change, negative = inhibition [1] -12.4% | activity change, negative = inhibition [2] 22.8% | activity, negative = inhibition [3] -19.4% | Potency [4] > 20.6 µM

CCCCn1c(-c2ccc(Cl)cc2)nc2c(=O)n(C)c(=O)[nH]c21
inactive: activity change, negative = inhibition [1] 22.6% | activity change, negative = inhibition [2] -14.1% | activity, negative = inhibition [3] 27.6% | Potency [4] > 20.6 µM

CC1(C(=O)CSc2nc3ccccc3s2)CCC(=O)O1 (stereo not given)
inactive: activity change, negative = inhibition [1] -6.34% | activity change, negative = inhibition [2] 1.72% | activity, negative = inhibition [3] 4.74% | Potency [4] > 20.6 µM

Cc1cc(C)n(CC2CC(=O)N(c3ccc(C)c(Cl)c3)C2=O)n1 (stereo not given)
inactive: activity change, negative = inhibition [1] -6.66% | activity change, negative = inhibition [2] 13.9% | activity, negative = inhibition [3] -4.28% | Potency [4] > 20.6 µM

Cc1[nH]c2ccc(F)cc2c(=O)c1SC(F)(F)C(F)C(F)(F)F (stereo not given)
inactive: activity change, negative = inhibition [1] -31.7% | activity change, negative = inhibition [2] 10.1% | activity, negative = inhibition [3] -1.13% | Potency [4] > 20.6 µM

O=C(Nc1ccc2c(c1)OCCO2)c1ccc(Br)o1
inactive: activity change, negative = inhibition [1] -1.9% | activity change, negative = inhibition [2] 6.17% | activity, negative = inhibition [3] 6.03% | Potency [4] > 20.6 µM

CCN(CC)CCCN1C(=O)C(=O)/C(=C(/O)c2ccc(OC)cc2)C1c1ccco1 (stereo not given)
inactive: activity change, negative = inhibition [1] 9.88% | activity change, negative = inhibition [2] -12.1% | activity, negative = inhibition [3] 10.8% | Potency [4] > 20.6 µM

Cc1nc(Nc2ncc3c(n2)CC(C)(C)CC3=O)nc2ccccc12
inactive: activity change, negative = inhibition [1] -5.98% | activity change, negative = inhibition [2] 10.6% | activity, negative = inhibition [3] -25% | Potency [4] > 20.6 µM

O=C(O)c1cc2cccc(S(=O)(=O)N3CCOCC3)c2cc1O
inactive: activity change, negative = inhibition [1] 7.94% | activity change, negative = inhibition [2] 0.851% | activity, negative = inhibition [3] 6.34% | Potency [4] > 20.6 µM

Cn1c(=O)[nH]c(=O)c2c1nc(N(CCO)Cc1ccccc1)n2Cc1ccccc1Cl
inactive: activity change, negative = inhibition [1] -1.99% | activity change, negative = inhibition [2] -6.08% | activity, negative = inhibition [3] -4.12% | Potency [4] > 20.6 µM

COc1ccc(N2CC(=O)N(c3ccc(OC)c(OC)c3)CC2=O)cc1OC
inactive: activity change, negative = inhibition [1] 22.8% | activity change, negative = inhibition [2] 5.84% | activity, negative = inhibition [3] 1.83% | Potency [4] > 20.6 µM

O=C(O)C1[C@H]2C(=O)N(Cc3cccs3)C[C@]23C=C[C@H]1O3 (stereo not given in full)
inactive: activity change, negative = inhibition [1] 4.68% | activity change, negative = inhibition [2] -3.3% | activity, negative = inhibition [3] 2.6% | Potency [4] > 20.6 µM
